Source: PubChem BioAssay
A selection: hits, their analogues and other compounds. The true share with any hit is near 19%.
TDP1 inh = inhibitors of human tyrosyl-DNA phosphodiesterase TDP1 | recombinant TDP1, AlphaScreen DNA substrate cleavage | AID 485290 | 0.28% of 350,000 active | Q9NUW8 | Potency, µM (highest dose often 130 µM), inactives show top-dose activity change, negative = inhibition, usual class: inhibitors; also: nearly all actives have a fitted effect of over 40% in size
Target sequence (Q9NUW8 whole entry, looked up): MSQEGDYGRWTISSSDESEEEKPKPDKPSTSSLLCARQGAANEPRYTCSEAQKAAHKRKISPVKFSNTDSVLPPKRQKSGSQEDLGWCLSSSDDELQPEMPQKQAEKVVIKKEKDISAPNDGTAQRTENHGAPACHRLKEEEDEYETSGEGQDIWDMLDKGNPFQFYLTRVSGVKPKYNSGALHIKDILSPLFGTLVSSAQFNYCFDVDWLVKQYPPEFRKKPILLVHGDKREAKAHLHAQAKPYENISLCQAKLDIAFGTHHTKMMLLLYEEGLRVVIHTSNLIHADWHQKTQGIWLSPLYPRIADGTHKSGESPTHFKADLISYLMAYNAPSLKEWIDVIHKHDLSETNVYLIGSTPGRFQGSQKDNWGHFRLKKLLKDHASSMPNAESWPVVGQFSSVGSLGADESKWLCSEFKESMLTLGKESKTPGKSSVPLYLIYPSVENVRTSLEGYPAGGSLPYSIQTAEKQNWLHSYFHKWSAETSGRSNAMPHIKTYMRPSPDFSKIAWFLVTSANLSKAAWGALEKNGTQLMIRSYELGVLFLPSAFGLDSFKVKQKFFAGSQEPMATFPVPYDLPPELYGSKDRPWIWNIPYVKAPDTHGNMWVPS
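Recombinant human Tdp1 (E. coli-expressed, 1 nM final) preincubated with compounds 15 min at room temperature, then 5'-biotin/3'-phosphotyrosine-FITC DNA substrate (15 nM final) added for 5 min. AlphaScreen beads (10 ug/ml final) added 10 min; cleavage lowers signal.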
TDP1 cell CPT = DT40-hTDP1 cell growth loss with CPT; chicken DT40 Tdp1-/-;hTDP1 cells + 20 nM CPT, ATP luminescence, 48 h; Potency, µM (top dose mostly 46.2 µM), without a hit: top-dose activity change, negative = growth inhibition, usual class: inhibitors; 12% of 420,000 active; also: nearly all actives have a fitted effect of over 55% in size
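Chicken DT40 Tdp1-/- cells complemented with human TDP1, 400 cells/well, exposed to compounds plus 20 nM camptothecin for at least 48 h at 37 C; viability read as ATP content by CellTiter-Glo luminescence.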
DT40 TDP1 no CPT = qHTS for Inhibitors of human tyrosyl-DNA phosphodiesterase 1 (TDP1): qHTS in cells in absence of CPT; Potency, µM (titrated, usually from 46.2 µM), without a hit: at the top dose activity change, negative = growth inhibition, hits mostly inhibitors; DT40 Tdp1-/- hTDP1 cells, no CPT, ATP luminescence, 48 h; 15% of 420,000 active; also: nearly all actives have a fitted effect of over 55% in size
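Growth kinetics read by CellTiter-Glo luminescence after ≥48 hr at 37 °C. Cells: DT40 Tdp1-/- stably carrying human TDP1, 400 per well, compound exposure in the absence of CPT (DMSO vehicle).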
Gal4-VP16 FLuc = inhibits Gal4-VP16 luciferase reporter, ROR gamma counter-screen; Drosophila S2 Gal4-VP16 UAS-luciferase, luminescence, 20 h; Potency, µM (titrated, usually from 53.6 µM), inactives show at the top dose activity, negative = inhibition, most hits filed as inhibitors; 3.5% of 310,000 active; AID 2546;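 also: Gal4-VP16 expression switched on by copper sulfate through the metallothionein promoter; nearly all actives have a fitted effect of over 50% in size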
RORgamma inh = inhibitors of mouse ROR gamma transcriptional activity; P51450; Drosophila S2 Gal4-RORgamma UAS-luciferase reporter, 20 h; Potency, µM (series often up to 53.6 µM), without a hit: at the highest dose activity change, negative = inhibition, actives largely listed as inhibitors; 5.4% of 310,000 active; AID 2551; also: nearly all actives have a fitted effect of over 60% in size
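A Gal4/UAS one-hybrid system in insect cells: metallothionein-promoter Gal4–ROR gamma fusion plus Photinus luciferase reporter. Copper sulfate 700 uM final, 20 hr ambient incubation, luminescent detection after 10 min with reagent.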
An asterisk follows results filed as active; ? = inconclusive; . = no result given; ! = a repeat was not active; [ ] = remark or other dose. Calls follow the shape of the dose curve; as a rule, active = well fitted curve in the direction sought with a large enough effect; inconclusive = small, poorly fitted or top-dose-only effect, or another doubt; inactive = no such curve, though single readings can be large; an effect the other way counts as inactive or inconclusive. % is scaled to controls: 0 for no effect and ±100 for the full control effect; potency is read from the fitted curve at half-maximal effect.

SMILES | TDP1 inh | TDP1 cell CPT | DT40 TDP1 no CPT | Gal4-VP16 FLuc | RORgamma inh
Cc1cccc(C)c1NC(=O)C1(NC(=O)c2cnccn2)CCCCC1 | -1.2% | -17.8% | 5.3% | -5.4% | 14.8%
COc1ccc(OC)c(/C=C/c2ccc3ccccc3[n+]2C)c1 | . | 2µM* | 2µM* | . | .
CC(=O)N/N=C/c1cc(C(C)(C)C)cc(/C=N/NC(C)=O)c1O | 3.6% | -29.0% | 25.9µM* | 14.1µM* | 2.82µM*
COCCOCCn1c(/C=C/c2ccccc2)nc2ccccc21 | -0.6% | ? | ? | ? | 11.2µM*
Cc1ccc(-c2nn(-c3ccccc3)c3[nH]c(=O)c(CNCc4ccccc4)cc23)cc1 | -2.7% | ? | ? | -0.2% | ?
CCOC(=O)C1(CCc2ccccc2)CCN(C(=O)[C@@H]2C[C@@H](C)NC(=S)N2)CC1 | . | -27.5% | -16.4% | ? | 11.2µM*
Cc1cccn2c(=O)c(/C=C(\C#N)c3nc4ccccc4n3C)c(Oc3ccc(Cl)cc3)nc12 | 1.1% | ? | 8.2µM* | . | .
C/C(=N/NC(=O)CSCc1ccc(Cl)cc1)c1cccc(NC(=O)c2ccccc2)c1 | 7.5% | -20.5% | -9.9% | ? | 12.6%
c1ccc2c(c1)nc(NC1CCCCC1)c1nncn12 | -2.6% | -23.7% | ? | -18.2% | -23.7%
Cc1cc(C)n(-c2nc(NCC3CCCO3)c3c4c(sc3n2)COC(C)(C)C4)n1 (stereo not given) | 5.6% | 5.17µM* | 3.66µM* | 3.16µM* | 2.82µM*
Cc1ccc(SC2=C[C@@]3(O)CC[C@@H](O)[C@@](Sc4ccc(C)cc4)(C2=O)[C@H]3O)cc1 | . | 23.1µM* | ? | . | .
Cc1ncc2c(c1CNC(=O)c1ccsc1)CCN(C(=O)c1c(F)cccc1Cl)C2 | . | 3.2%[9.04 µM] | -19.5% | . | .
O=C(NCc1ccccc1)C12CC3CC(CC(C3)C1)C2 | -2.3% | -2.2% | -14.3% | 4.5% | 3.6%
Fc1ccc(CNC(=S)NC2CCCCCC2)cc1 | -2.5% | 0.9% | -23.8% | 11.2µM* | 6.31µM*
CCOC(=O)c1cc2c(nc1N)CC(C)(CC)OC2 (stereo not given) | -3.0% | -7.0% | -21.8% | ? | -7.3%
Cc1ccn2c(NC3CCCC3)c(-c3ccccn3)nc2c1 | 7.9% | 18.4µM* | 6.51µM* | -17.0%[10 µM] | 3.55µM*
O=C(Nc1ccc(NC(=S)NC(=O)c2ccccc2F)cc1)c1cccs1 | 5.4% | -21.0% | ? | -24.9% | ?
COc1cccc(/C=N/NC(=O)C(C)Sc2ccccc2)c1 (stereo not given) | 1.2% | -21.7% | -29.1% | -9.5% | 49.1%
Cc1nnc(SCCn2c(N3CCC(Cc4ccccc4)CC3)nc3c2c(=O)[nH]c(=O)n3C)s1 | . | ? | 16.4µM* | -7.1% | 18.9%
O=C(COC(=O)c1ccc(Cl)cc1Cl)Nc1cccc(S(=O)(=O)NC2=NCCC2)c1 | 1.5% | 0.1% | -2.4% | . | .
COCCCN1C(=O)c2[nH]nc(-c3ccccc3O)c2C1c1ccc(OCc2ccccc2)cc1 (stereo not given) | 9.8% | ? | ? | . | .
CC(=O)C[C@H]1c2cc(F)cc(F)c2S(=O)(=O)N1C1CCN(Cc2ccccc2)CC1 | . | 5.62µM* | 3.98µM* | . | .
CC(/C=C/c1cccc([N+](=O)[O-])c1)=N\NC(=O)c1ccncc1 | 3.2% | ? | 23.1µM* | 10µM* | 5.01µM*
COc1ccc(NC(C)=O)cc1S(=O)(=O)N1CCc2ccccc21 | 4.8% | 4.9% | 8.1% | 2.3% | -23.1%
COc1ccc(N(CC(=O)NCc2ccccc2C)S(=O)(=O)c2ccccc2[N+](=O)[O-])c(OC)c1 | -2.4% | ? | ? | -5.3% | ?
SMILES | TDP1 inh | TDP1 cell CPT | DT40 TDP1 no CPT | Gal4-VP16 FLuc | RORgamma inh
COC(=O)c1c(NC(C)=O)sc2c1CCN(Cc1ccccc1)C2 | . | -3.6% | -19.1% | 0.9% | 0.2%
COc1ccc(NC(=O)Cn2nc(C)c3nn(-c4ccc(Cl)cc4)c(C)c3c2=O)cc1 | 0.0% | ? | ? | . | .
N#CC1=C2N=C(N)c3ccccc3N2C2=C(C(=O)CCC2)C1c1ccc(Cl)cc1 (stereo not given) | 1.3% | 20.6µM* | 16.4µM* | -10.5% | -0.8%
Cc1ccc(-c2cc(-c3ccccc3)nc(NN)n2)cc1 | . | ? | -22.3% | -5.0% | ?
COc1ccc(/C=C/C(=O)Nc2cc(F)ccc2C)cc1S(=O)(=O)N1CCOCC1 | 2.3% | ? | ? | -15.2% | -5.6%
c1ccc2nc(SCc3cn4ccccc4n3)cnc2c1 | 7.7% | ? | ? | ? | ?
CC(C)(C)c1nnc(SCC(=O)Nc2ccc(N3CCCCC3)cc2)n1N | 6.7% | -23.8% | -11.5% | . | .
CC(C)(Oc1ccc(Cl)cc1)C(=O)N(Cc1ccccc1)c1ccccn1 | -3.4% | ? | 18.4µM* | 1.3% | -9.0%[10 µM]
Cc1cc(-c2ccc(N=Nc3ccc4c(S(=O)(=O)O)cc(S(=O)(=O)O)c(N)c4c3O)c(C)c2)ccc1N=Nc1ccc2c(S(=O)(=O)O)cc(S(=O)(=O)O)c(N)c2c1O | 24.1%[56.1 µM] | 7.5µM* | 11.9µM* | ? | ?
COc1ccc(C(=O)N2CCC(C(=O)c3ccc(F)cc3)CC2)cc1 | 2.2% | ? | ? | -13.1% | 22.4%
COc1ccccc1CCC(=O)Nc1cc(S(=O)(=O)N2CCOCC2)ccc1N1CCCC1 | 8.4% | ? | 29.1µM* | . | .
COc1ccccc1CN1CCC2(CC1)CCN(C(=O)c1cc(C(F)(F)F)cc(C(F)(F)F)c1)CC2 | . | ? | 20.6µM* | 8.9% | -0.7%
COc1cccc(CNC(=O)C(C)n2ccc3cc(S(=O)(=O)N4CCCCCC4)ccc32)c1 (stereo not given) | 4.3% | 5.17µM* | 14.6µM* | 7.8% | -22.3%
COc1cccc(-n2ccnc2SCC(=O)Nc2nccs2)c1 | -4.3% | -19.1% | -10.9% | -2.9% | -21.5%
CCOC(=O)c1cc2c(c(CCO)n1)[C@H](CCO)N(S(=O)(=O)C(C)(C)C)C2 | . | -18.8% | -12.9% | . | .
OC(c1ccc(Cl)c(Cl)c1)c1ncc(-c2ccccc2C(F)(F)F)[nH]1 (stereo not given) | . | ? | 18.4µM* | . | .
CC1(O)c2ccccc2C(=O)N1Cc1ccccc1 (stereo not given) | -4.8% | -8.5% | -0.3% | -5.1% | 9.9%
CC1CN(C(=O)c2cc3cc(Cl)cc(Cl)c3oc2=O)CC(C)O1 (stereo not given) | 5.6%[56.1 µM] | ? | ? | -4.0% | -16.5%
Clc1ccc(C2[C@H]3CN(Cc4cccnc4)[C@H](c4ccccc4)C34CC2(c2ccccc2)C4)cn1 (stereo not given in full) | 12.9% | ? | ? | -16.6% | -33.0%
COc1ccc(NC(=O)N2CCCC(c3nc(-c4ccc(C(C)C)cc4)no3)C2)cc1 (stereo not given) | -2.0% | ? | 20.6µM* | -9.8% | ?
